Sampled rows, rich in hits. Any-hit rate of the full collection: about 8.7%.
G9a inh = qHTS Assay for Inhibitors of Histone Lysine Methyltransferase G9a. Potency, µM (titrated, usually from 102 µM), without a hit: at the top dose activity, negative = inhibition, usual class: inhibitors. AID 504332, 2011. 350,000 tested, 8.8% active. G9a H3K9 monomethylation, AlphaScreen, 2 h; also: potency is read from the fitted curve at half-maximal effect; % is scaled to controls: 0 for no effect and ±100 for the full control effect; nearly all actives have a fitted effect of over 75% in size
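Quantitative HTS format: methyltransferase activity on a biotin-tagged H3K9 peptide is measured by AlphaScreen, using a rabbit anti-monomethyl-H3K9 antibody with streptavidin donor and anti-IgG acceptor beads. Final levels are 20 nM enzyme, 500 nM peptide, 20 uM SAM; 2 h RT.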
Sfp inh = qHTS Assay for Inhibitors of Bacillus subtilis Sfp phosphopantetheinyl transferase (PPTase); 4'-phosphopantetheinyl transferase ffp (Bacillus subtilis), Q9F4F7; Biochemical Sfp PPTase activity, qHTS; Potency, µM, for the others: largest response in the series, negative = inhibition, hits mostly inhibitors; 310,000 tested, 3.5% active; AID 1490, 2009;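 also: the enzyme is Sfp with the accession as filed and its product quenches rhodamine fluorescence; potency is read from the fitted curve at half-maximal effect; 0% = enzyme reaction without inhibitor and -100% = no enzyme wells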
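After 15 min at room temperature with compound, 15 nM Sfp received 5 uM rhodamine-CoA plus 12.5 uM BHQ-2-ybbR (50 mM Hepes pH 7.6, 10 mM MgCl2). Rate came from the fluorescence difference over 30 min, ex 525/em 598 nm.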
HP1b chromo inh = HTS for Inhibitors of HP1-beta Chromodomain Interactions with Methylated Histone Tails; Chromobox protein homolog 1 (Homo sapiens), P83916; AlphaScreen HP1-beta / biotin-H3K9me3 peptide binding; Potency, µM (series often up to 114 µM), without a hit: top-dose activity change, negative = inhibition, actives largely listed as inhibitors; 390,000 tested, 0.56% active; AID 540317, 2011; also: potency is read from the fitted curve at half-maximal effect; nearly all actives have a fitted effect of over 70% in size
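AlphaScreen: HP1-beta (50 nM) preformed 30 min with biotin-H3(1-18)K9me3 peptide (50 nM) in PBS pH 7.4, 0.01% Tween-20. Compound added for 30 min at RT, then streptavidin donor/nickel chelate acceptor beads (10 ug/mL) for 30 min.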
BAZ2B block = qHTS Assay for Inhibitors of BAZ2B; Bromodomain adjacent to zinc finger domain protein 2B (Homo sapiens), Q9UIF8; AlphaScreen BAZ2B-H3K14Ac peptide displacement; Potency, µM (highest dose often 114 µM), for inactives: at the top dose activity change, negative = inhibition, hits mostly inhibitors; 360,000 tested, 4.4% active; also: potency is read from the fitted curve at half-maximal effect; % is scaled to controls: 0 for no effect and ±100 for the full control effect; nearly all actives have a fitted effect of over 60% in size
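BAZ2B (50 nM) with biotin-H3(5-23)K14Ac peptide (50 nM) in PBS pH 7.4, 0.01% Tween-20, preformed 30 min, then compound 30 min at room temperature; top concentration 110uM. AlphaScreen streptavidin donor/nickel chelate acceptor beads (10 ug/mL final), 20 min dark, signal read.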
JMJD2A Tudor inh = qHTS Assay for Inhibitors of JMJD2A-Tudor Domain; Lysine-specific demethylase 4A (Homo sapiens), O75164; AlphaScreen JMJD2A-Tudor / H3K4me3 peptide binding; Potency, µM (highest dose often 114 µM), inactives show at the highest dose activity change, negative = inhibition, hits mostly inhibitors; 390,000 tested, 4.4% active; AID 504339, 2011; also: potency is read from the fitted curve at half-maximal effect; % is scaled to controls: 0 for no effect and ±100 for the full control effect; nearly all actives have a fitted effect of over 50% in size
ALOX12 inh = Primary qHTS assay for inhibitors of human arachidonate 12S-lipoxygenase (ALOX12): Round 2; Polyunsaturated fatty acid lipoxygenase ALOX12 (Homo sapiens), P18054; purified 12hLO, xylenol orange hydroperoxide absorbance; Potency, µM (doses to about 108 µM), for inactives: at the top dose activity change, negative = inhibition, usual class: inhibitors; 580,000 tested, 1.1% active; also: potency is read from the fitted curve at half-maximal effect; % is scaled to controls: 0 for no effect and ±100 for the full control effect
Target sequence (P18054 whole entry, looked up): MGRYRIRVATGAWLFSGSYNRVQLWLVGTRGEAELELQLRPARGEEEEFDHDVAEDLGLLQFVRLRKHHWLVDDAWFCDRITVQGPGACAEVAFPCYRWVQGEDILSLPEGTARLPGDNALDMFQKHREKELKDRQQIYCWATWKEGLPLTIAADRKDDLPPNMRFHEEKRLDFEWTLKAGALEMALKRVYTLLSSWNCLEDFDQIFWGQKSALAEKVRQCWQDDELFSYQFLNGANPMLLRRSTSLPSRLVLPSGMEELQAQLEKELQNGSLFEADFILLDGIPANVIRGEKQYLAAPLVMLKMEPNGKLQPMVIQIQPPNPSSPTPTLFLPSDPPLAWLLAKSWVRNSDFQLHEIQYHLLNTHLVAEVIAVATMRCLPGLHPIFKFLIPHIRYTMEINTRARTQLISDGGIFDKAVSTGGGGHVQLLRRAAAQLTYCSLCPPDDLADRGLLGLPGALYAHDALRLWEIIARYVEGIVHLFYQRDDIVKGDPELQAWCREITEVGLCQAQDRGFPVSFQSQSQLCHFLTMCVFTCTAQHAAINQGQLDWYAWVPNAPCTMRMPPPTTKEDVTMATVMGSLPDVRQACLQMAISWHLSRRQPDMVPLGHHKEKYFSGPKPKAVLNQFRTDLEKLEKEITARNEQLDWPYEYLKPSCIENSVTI
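Hydroperoxide product was detected by ferrous iron/xylenol orange as the 573 to 405 nm absorbance ratio. Arachidonic acid at 40 uM (final) was turned over for 30 min at room temperature by 150 nM human 12hLO, pH 7.0 Hepes buffer, after 15 min compound preincubation.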
JMJD2E inh-1 = Inhibitors of Human Jumonji Domain Containing 2E (JMJD2E): 8HQs - Round 1; shares compounds with BAZ2B block; JMJD2E demethylase, FDH-coupled NADH fluorescence; Potency, µM (highest dose often 57 µM), for the others: top-dose activity, negative = inhibition, most hits filed as inhibitors; 130 tested, 89% active
JMJD2E inh-2 = Confirmation qHTS Assay for Inhibitors of Human Jumonji Domain Containing 2E (JMJD2E); shares compounds with JMJD2A Tudor inh; Recombinant JMJD2E, FDH-coupled NADH fluorescence (FDH is formaldehyde dehydrogenase); Potency, µM (doses to about 56.8 µM), for the others: at the highest dose activity change, negative = inhibition, most hits filed as inhibitors; 140 tested, 93% active; AID 2677, 2010
FDH counter = Counterscreen for JMJD2E Inhibitors: qHTS Assay for Inhibitors of Formaldehyde Dehydrogenase (FDH); FDH enzyme assay, NADH fluorescence kinetic; Potency, µM (highest dose often 56.7 µM), without a hit: top-dose activity, negative = inhibition, usual class: inhibitors; 140 tested, 10% active; shares compounds with JMJD2A Tudor inh; AID 2680, 2010
JMJD2E MS inh = MALDI-TOF-MS Assay for Inhibitors of Human Jumonji Domain Containing 2E (JMJD2E). 45 tested, 90% active. recombinant JMJD2E demethylation, MALDI-TOF-MS. Potency, µM, hits mostly inhibitors. shares compounds with JMJD2A Tudor inh;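 active = compounds whose IC50 for blocking JMJD2E demethylation is below 100 µM; inconclusive = dose dependent effect but IC50 above 100 µM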
* hit, by the source's call; ? = inconclusive; nt = no result given; [ ] = dose if it differs, or a comment. Unless noted, calls follow the shape of the dose curve; as a rule, active = well fitted curve in the direction sought with a large enough effect; inconclusive = small, poorly fitted or top-dose-only effect, or another doubt; inactive = no such curve, though single readings can be large; an effect the other way counts as inactive or inconclusive.

SMILES	G9a inh	Sfp inh	HP1b chromo inh	BAZ2B block	JMJD2A Tudor inh	ALOX12 inh	JMJD2E inh-1	JMJD2E inh-2	FDH counter	JMJD2E MS inh
Cn1cnc([N+](=O)[O-])c1SCC(O)CN1CCCCC1 (stereo not drawn)	-2%	7%	25%	-18%	-14%	-13%	nt	nt	nt	nt
Oc1ccc(/C=C/c2ccccc2)c2cccnc12	nt	nt	nt	nt	?	nt	10µM*	4.1µM*	-27%	24*
Oc1cccc2c(-c3nn[nH]n3)ccnc12	13%[12.7 µM]	nt	36%	3.2µM*	13µM*	?	18µM*	10µM*	-18%	18*
Oc1cc(Nc2ccncc2)cc2cccnc12	-27%[12.7 µM]	nt	41%	4µM*	20µM*	-2%	25µM*	25µM*	-9%	20*
Oc1ccc(CNc2ccc(C(F)(F)F)cc2F)c2cccnc12	nt	nt	nt	nt	50µM*	nt	2.2µM*	2.2µM*	-18%	20*
Cc1oc2ccn(Cc3ccccc3F)c(=O)c2c1C(=O)NCc1cccc(Cl)c1	nt	nt	nt	nt	nt	-2%	nt	nt	nt	nt
O=S(=O)(NCc1ccccc1)c1ccc(O)c2ncccc12	nt	nt	nt	nt	nt	nt	32µM*	23µM*	-36%	nt
Cc1cc(CNC(=O)Cn2nc(-c3ccccc3)n(-c3ccccc3)c2=O)on1	nt	nt	nt	nt	nt	44%	nt	nt	nt	nt
Cc1ccc2c(c1)CCCN2C(=O)c1cc(C)nc2ccccc12	nt	nt	nt	nt	nt	2%	nt	nt	nt	nt
CN(C)C(=O)CO[C@@H]1COCC[C@H]1NC(=O)c1cccc(-n2cccn2)c1	nt	nt	nt	nt	nt	24%	nt	nt	nt	nt
NC(=O)c1ccnc2c(O)cccc12	-31%[0.501 µM]	nt	24%	1.8µM*	22µM*	-6%	3.2µM*	?	-27%	nt
COc1ccc(Nc2ncc(C(=O)Nc3cc(Cl)c(OC)cc3OC)c3ccccc23)cc1	-41%[59 µM]	nt	5%	-4%	-10%	-22%	nt	nt	nt	nt
COC(=O)c1ccc(O)c2ncccc12	nt	nt	nt	nt	nt	nt	20µM*	20µM*	-27%	nt
Oc1cc(Nc2cccnc2)cc2cccnc12	-1%[12.7 µM]	nt	44%	7.9µM*	45µM*	-20%	32µM*	32µM*	-18%	30*
COc1ccc(Nc2cc(O)c3ncccc3c2)cc1	17%[12.7 µM]	nt	nt	28µM*	nt	nt	11µM*	9.1µM*	-36%	22*
COCCN1C(=O)CS(=O)(=O)C12CCN(C(=O)COc1ccc(Cl)cc1)CC2	nt	nt	nt	nt	nt	7%	nt	nt	nt	nt
Oc1cc(NCCc2cccnc2)cc2cccnc12	-47%[12.7 µM]	nt	54%	5.6µM*	40µM*	-30%	32µM*	32µM*	-27%	?
Oc1ccc(CNc2ccc(F)cc2Cl)c2cccnc12	nt	nt	nt	nt	56µM*	nt	5.8µM*	1.1µM*	-18%	16*
CN1C(c2ccc(F)cc2)=CS/C1=C(/C#N)c1nnc(N2CCOCC2)n1-c1ccccc1	?	-24%	32%	-22%	-29%	-19%	nt	nt	nt	nt
